Experimental data published in PubChem BioAssay AID1240 (Sanford-Burnham Center for Chemical Genomics, 2008).
The campaign covered roughly 50,000 compounds. About 800 (1.6%) showed an effect of 50% or more. Many of the other results were omitted from the sample, so strong results are more common in it than they were.

molecular target: Bcl-2-like protein 10 (Homo sapiens) (UniProt Q9HD36); experiment: Phenotype converters, Bcl-B/TR3 peptide binding displacement, primary biochemical FP (AID 1240); settings: GST-Bcl-B / FITC-TR3 peptide fluorescence polarization; stronger effect = higher value; compound at 3.75 mg/L;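 further: 0% = Bcl-B with tracer peptide and DMSO and 100% = tracer peptide lacking Bcl-B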
Sequence (Q9HD36 whole entry, looked up): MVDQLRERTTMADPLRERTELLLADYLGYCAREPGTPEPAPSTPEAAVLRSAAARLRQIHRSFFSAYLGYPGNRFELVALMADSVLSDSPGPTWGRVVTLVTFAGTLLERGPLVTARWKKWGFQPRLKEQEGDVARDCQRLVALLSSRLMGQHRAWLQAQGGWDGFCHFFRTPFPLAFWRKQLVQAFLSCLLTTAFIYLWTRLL

| Compound | displacement |
| --- | --- |
| CCc1ccccc1NC(=O)c1c(NC(=O)c2ccccc2)sc2c1CCC2 | -15.6% |
| COc1cc(/C=C2\SC(=NCc3ccccc3)N(Cc3ccccc3)C2=O)cc(Br)c1O | -5.7% |
| Clc1ccc(-c2noc(-c3ccc(Cl)cc3Cl)n2)cc1 | 4.3% |
| CN1C(=O)NC(=O)/C(=C/c2ccc(-c3cccc(Cl)c3)o2)C1=O | 81.5% |
| CCC(=O)Oc1cc2oc(=O)c(CC)c(C)c2cc1CC | 10.1% |
| C/C(=C\C(=O)c1ccc(C)cc1)Nc1ccc(I)cc1 | 7.2% |
| C=CCN1C(=O)/C(=C\c2ccc(C(=O)OC)cc2)SC1=S | 7.8% |
| O=C1/C(=C/c2cn(-c3ccccc3)nc2-c2cccs2)SC(=S)N1Cc1ccccc1 | 115% |
| O=C1OC(c2ccccc2Br)=N/C1=C\c1cccnc1 | 4.7% |
| COc1ccc(N/C=C/C(=O)c2ccco2)cc1 | 11.7% |
| COc1ccc(NC(=O)C2=C(C)NC(=O)NC2c2cccc(Cl)c2)cc1 (configuration not stated) | 83.7% |
| O=C(Nc1ccc2c(c1)Cc1ccccc1-2)c1cc2ccccc2o1 | 134% |
| COc1ccc(/C=C2/SC(=S)NC2=O)cc1OCc1ccc([N+](=O)[O-])cc1 | 76.9% |
| Cc1cc(C)c2nc3s/c(=C\c4ccc([N+](=O)[O-])cc4)c(=O)n3c2c1 | -6.3% |
| O=c1[nH]c(=O)n(Cc2ccc(F)cc2)c(O)c1/C=C1\C=Nc2ccccc21 | 51.3% |
| COc1ccc(NC(=S)NC(=O)c2cccs2)cc1 | -9.3% |
| Cc1ccc(-c2nn(-c3ccccc3)cc2C=O)o1 | -0.3% |
| COc1cc(N=Cc2c(O)n(-c3ccc(Cl)cc3)c(=O)[nH]c2=O)cc(OC)c1 | 70.5% |
| Cc1nn(Cc2cccc(Cl)c2)c(N)c1-c1ccccc1 | -9% |
| O=S1(=O)CCC(NC(=S)N/N=C/c2cccc3ccccc23)C1 (configuration not stated) | 5.1% |
| O=c1[nH]c2ccccc2nc1/C=C(\O)c1cccs1 | 98.7% |
| O=C(NCc1ccccc1)c1nn2c(c1Cl)NC(c1ccc(Cl)cc1)CC2C(F)(F)F (configuration not stated) | 1.1% |

| Compound | displacement |
| --- | --- |
| COc1ccc(/C=C2\SC(=Nc3ccc(O)cc3)NC2=O)cc1OC | -6.3% |
| C/C(=N\NC(=O)c1cc2ccccc2cc1O)c1ccco1 | 10% |
| CCOc1cccc(N2C(=O)NC(=O)/C(=C\c3ccc(Sc4ccccc4)o3)C2=O)c1 | 4% |
| CCOc1ccc(S(=O)(=O)NCc2ccccc2Cl)c2ccccc12 | 3.4% |
| Cc1ccccc1/[N+]([O-])=C/c1cccs1 | 0.1% |
| COc1nccc(NCc2ccccc2)c1C#N | -12.3% |
| CC(C)(C)c1ccc(-c2nn(CNc3cccc(Cl)c3)c(=S)o2)cc1 | 14% |
| CCOC(=O)C(=CNCCC(=O)O)C(=O)OCC | 14.6% |
| Cc1cc(/C=C2/C(=O)NC(=O)N(c3ccccc3)C2=O)c(C)n1-c1ccccc1 | 30.8% |
| Cc1[nH]c(=O)c(C(=O)/C=C/c2cccs2)c2c1CCCC2 | 119% |
| COC(C(=O)N1CCCCCC1)(c1ccccc1)c1ccccc1 | 16.8% |
| O=C(C1CCCCC1)N1CCN=C1c1ccccc1 | -1% |
| O=C(CCN1C(=O)/C(=C\c2cccs2)SC1=S)Nc1ccccc1C(=O)O | 19.8% |
| Cc1cc(C=C2C(=O)c3ccccc3C2=O)c(-c2ccccc2)n1-c1ccccc1 | 68% |
| Cc1ccc(-c2ccccc2)n1-c1cccc(C(=O)O)c1 | 1.2% |
| O=C1C(=O)N(c2cccc(Br)c2)C(c2ccccc2)/C1=C(/O)c1ccccc1 (configuration not stated) | 12% |
| N#C/C(=C\c1cn(CC(=O)Nc2ccccc2)c2ccccc12)C(=O)Nc1ccc(F)cc1 | -30.3% |
| Cc1ccccc1OCC(=O)Nc1ccccc1CO | -7.8% |
| O=C1NC(=O)N(c2ccccc2)C(=O)/C1=C\c1ccc(Cl)cc1 | 1.4% |
| CC1(C)CC(=O)c2cnc(NC(=O)Cc3ccc(Cl)cc3)nc2C1 | -0.2% |
| O=C1c2cccc3c(N4CCNCC4)ccc(c23)C(=O)N1c1ccc(Cl)cc1 | 101% |
| O=C1C(C=NCc2ccc3c(c2)OCO3)=C(O)c2ccccc21 | 134% |

| Compound | displacement |
| --- | --- |
| CC1=C(C(=O)Nc2ccc(C)cc2)C(c2ccc(F)cc2)NC(=S)N1 (configuration not stated) | -4.5% |
| CCN(CC)CCC(=O)c1ccc2c(c1)OCO2 | -5.3% |
| O=C(O)CCC(=O)N1N=C(c2cccs2)CC1c1ccccc1Cl (configuration not stated) | -8.4% |
| COc1cc(/C=C2\SC(N)=NC2=O)cc(Br)c1OC | -25.9% |
| O=[N+]([O-])c1cccc(Cl)c1N1CCN(CCO)CC1 | 89.3% |
| COc1cc(/C=C/C(=O)c2c(C)cc(C)[nH]c2=O)cc(OC)c1OC | 8.5% |
| Fc1cccc(-c2nnc3ccc(C(F)(F)F)cn23)c1 | -17% |
| CCN1C(=O)c2cccc3c(NC(=O)c4ccc(Cl)s4)ccc1c23 | 11.6% |
| COc1ccccc1NC(=O)c1cc(-c2cccs2)nc2ccccc12 | -3.7% |
| COc1cc(OC)c(NC(=O)c2ccccc2C)cc1Cl | -12% |
| CCN1CCc2c(sc(NC(=O)Nc3ccc(Cl)cc3)c2C(N)=O)C1 | 21.3% |
| COC(=O)c1c(-c2cc(C)ccc2C)csc1N | -6.2% |
| COc1ccc(NC(=O)CSc2nc3ccc(N4C(=O)c5ccccc5C4=O)cc3s2)cc1 | 1.7% |
| Cc1ccc(NC(=O)/C=C/C(=O)c2ccccc2)cc1 | 54.6% |
| O=C(Nc1ccccc1[N+](=O)[O-])c1c(-c2cnc3ccccc3c2C(=O)Nc2ccccc2[N+](=O)[O-])cnc2ccccc12 | -1.5% |
| O=C1NC(=S)S/C1=C/c1cn(CCOc2ccc(Br)cc2)c2ccccc12 | 68.9% |
| CCOc1ccc(C(=O)Nc2cccc(C(C)=O)c2)cc1 | 9% |
| Cc1cc(N2C(=O)NC(=O)/C(=C\c3ccco3)C2=O)ccc1Br | 74% |
| O=C(CCCN1C(=O)/C(=C\c2ccc(F)cc2)SC1=S)Nc1cc([N+](=O)[O-])ccc1O | 114% |
| O=C1CS/C(=N/N=C/c2c3ccccc3cc3ccccc23)N1 | -1.8% |
| O=C(CSc1nnnn1-c1ccccc1)Nc1ccccc1[N+](=O)[O-] | 1.7% |
| Cc1ccc(OCCNc2cc(Cl)ccc2[N+](=O)[O-])cc1C | 0.6% |

| Compound | displacement |
| --- | --- |
| O=c1c(-c2ccccc2)coc2cc(OCc3ccccc3Cl)ccc12 | 20.7% |
| CC1CCN(C2=NC(=O)/C(=C/c3ccc(N(C)C)cc3)S2)CC1 | 157% |
| COc1ccc(S(=O)(=O)N(Cc2ccccc2)c2ccccc2C(=O)N2CCOCC2)cc1 | -1.1% |
| N#CC(C#N)=C/C(=C/C(C#N)C#N)c1ccccc1 | 109% |
| O=C(Nc1ccc(I)cc1Cl)c1cccc(Cl)c1Cl | 11.2% |
| CCOc1ccc(C(=O)Nc2ccc3oc(-c4ccccc4Br)nc3c2)cc1 | 14% |
| CC1=NN(c2cccc(Cl)c2)C(=O)/C1=C/C=C/c1cccc([N+](=O)[O-])c1 | 13.6% |
| COc1ccc(OC)c(/C=c2\sc3nc4c(Br)c(C)c(C)cc4n3c2=O)c1 | 19.8% |
| CC(C)c1nnc(NC(=O)Nc2ccc(Cl)cc2)s1 | 2.3% |
| N/C(=N\c1nc2ccccc2o1)NC(=O)c1ccccc1 | -10.3% |
| O=C1CC(N(Cc2ccco2)C(=S)NCCc2ccccc2)C(=O)N1c1ccc(F)cc1 (configuration not stated) | 27.4% |
| COc1cccc(C2C(C(=O)Nc3ccccc3)=C(C)N=c3s/c(=C\c4c[nH]c5ccccc45)c(=O)n32)c1 (configuration not stated) | 113% |
| O=C(Nc1ccc2oc(-c3cccnc3)nc2c1)c1cccc(OCc2ccccc2)c1 | 11% |
| O=C(O)c1cnn2c(C(F)(F)F)cc(-c3cccs3)nc12 | 5.9% |
| Fc1ccc(Nc2nc(-c3ccncc3)nc3ccccc23)cc1F | 47.8% |
| CCOc1cc(OCC)cc(C(=O)Nc2ccc3oc(-c4ccc(OC)cc4)nc3c2)c1 | 4.2% |
| Cc1nc2cc(N=Cc3ccccc3O)ccc2n1C | 12.7% |
| N=C(SC1CC(=O)N(c2ccccc2Cl)C1=O)N1N=C(c2cccs2)CC1c1ccc(Br)cc1 (configuration not stated) | 1.4% |
| COc1ccc(-c2ccc(/C=C/c3cc(C(F)(F)F)[nH]c(=O)n3)o2)c([N+](=O)[O-])c1 | 78.8% |
| CC1(C)CC(=O)C(Sc2ccc([N+](=O)[O-])cc2)=C(O)C1 | 17% |
| CC(=O)Nc1ccc(Nc2nc3ccccc3nc2Nc2ccc(NC(C)=O)cc2)cc1 | -13.4% |
| CCOC(=O)C1=C(O)/C(=C/c2ccc(Cl)cc2)SC1=Nc1ccc(OC)cc1 | 3.1% |

| Compound | displacement |
| --- | --- |
| COc1cc(OC)cc(C(=O)Nc2ccc3oc(-c4ccc(I)cc4)nc3c2)c1 | -5.8% |
| CCc1cc2c(=O)c(-c3nc4ccccc4[nH]3)coc2c(CN2CCOCC2)c1O | 8.5% |
| C=CCn1c(O)c(/C=C2\C=Nc3ccccc32)c(=O)[nH]c1=S | -2.9% |
| O=c1c(-c2ccccc2)[n+]([O-])c2ccccc2n1O | 21.7% |
| COc1ccc(C)cc1NC(=O)CN(Cc1ccccc1)S(=O)(=O)c1ccc(OC)c(OC)c1 | -46.5% |
| O=C1NC(=S)NC(=O)C1=Cc1cn(CCOc2ccc(Br)cc2)c2ccccc12 | 9.1% |
| CCOC(=O)C1=C(O)/C(=C/c2ccc(N(C)C)cc2)SC1=Nc1ccc(F)cc1 | 142% |
| O=C1C(Cl)=C(Nc2ccccc2)C(=O)N1c1ccc(Br)cc1 | 6.4% |
| COc1cc2nc(-c3ccc([N+](=O)[O-])cc3)oc(=O)c2cc1OC | 78% |
| O=C1S/C(=C/c2ccc(-c3ccc(F)cc3)o2)C(=O)N1c1ccccc1 | 12.2% |
| O=C(Cn1c2ccccc2c(=O)c2ccccc21)N/N=C/c1cc([N+](=O)[O-])ccc1N1CCCCCC1 | -7% |
| O=C(COc1ccccc1[N+](=O)[O-])Nc1ccc2oc(-c3ccccc3F)nc2c1 | 2.9% |
| COC(=O)Cn1cc(/C=C2\C(=O)NC(=O)N(c3cc(C)cc(C)c3)C2=O)c2ccccc21 | -4.6% |
| COc1ccc(-c2nc3c(n2O)CCC/C3=N\O)cc1OC | 16.6% |
| N#Cc1c(NC(=O)c2ccc(C(=O)O)cc2C(=O)O)sc2c1CCCC2 | 11% |
| CCC1S/C(=N/N=C/c2ccc3c(c2)OCO3)NC1=O (configuration not stated) | -13.8% |
| Cc1ccc(C(=O)/C=C/Nc2cccc(O)c2)cc1 | -0.4% |
| Cc1cccc(OCC(=O)NC(C)c2ccccc2)c1 (configuration not stated) | -5.2% |
| COc1ccc(C)cc1NC(=O)COc1ccc(Br)cc1C | 7.7% |
